Assay outcomes as filed in PubChem BioAssay.
Autofluor 339 – intrinsic fluorescence of library compounds, ex339/em460 – biochemical, MLSMR library, data from DPM-DC assay, artefact control, profiling panel; compound autofluorescence, ex339/em460 nm, NADH buffer; stronger effect = higher value; 1 = no-compound wells, NADH background; fluorescence fold increase at 10 µM; 5.5% of 65,000 active;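 active = at 10 µM, mean starting fluorescence two-fold or more over control wells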;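 note: signal is the first read of a kinetic run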
MK inhibit – blocks S. pneumoniae mevalonate kinase | 0.48% of 65,000 active | purified MK, PK/LDH-coupled NADH absorbance 340 nm | inhibition, % at 10 µM;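 active = ranked among the strongest by inhibition in the single 10 µM screen, a fixed top-ranked set picked for dose follow-up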
A340 absorber – absorbance at 340 nm; compound absorbance at 340 nm, fold over control; fold change at 10 µM; 65,000 tested, under 10 active; AID 708;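 active = at 10 µM dose, initial 340 nm absorbance at least 2 fold that of control wells; inactive = change under 2 fold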;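 note: initial absorbance extrapolated from kinetic A340 decline of NADH oxidation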
NADH coupling – inhibition of NAD/NADH coupling enzymes, library profiling. coupled PK/LDH NADH assays, four targets. IC50, µM (highest dose often 10 µM), for the others: at the top dose inhibition. 0.02% of 65,000 active. AID 774;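 active = single-dose screening hits from any of four coupled enzyme assays that gave an IC50 when retested across doses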;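 note: the DPM-DC format reads NADH fluorescence rather than 340 nm absorbance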
PMK inhibit – S. pneumoniae PMK inhibition | purified PMK, PK/LDH-coupled NADH absorbance 340 nm | inhibition, % at 10 µM | 0.49% of 65,000 active;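 active = top-ranked compounds by inhibition in the single 10 µM screen, taking a fixed number of the strongest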;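 note: 0% = full reaction with DMSO carrier and 100% = background rate without enzyme reaction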
DPM-DC inhibit – blocks S. pneumoniae diphosphomevalonate decarboxylase; purified DPM-DC, PK/LDH coupled NADH fluorescence; calls only at 10 µM; AID 556; 0.49% of 65,000 active;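 active = the 320 compounds with the highest percent inhibition in the single-dose primary screen, excluding strongly autofluorescent ones, cut at about 32% in these data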;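 note: kinetic rate of NADH fluorescence loss reporting ADP formed by the decarboxylase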
* = called active by the depositor. Sampled rows, rich in hits. Any-hit rate of the full collection: about 6.3%.

Results for COc1ccc(OC)c(-c2cc(C(=O)Nc3c(C)nn(Cc4ccc(Cl)cc4)c3C)no2)c1 ?
Autofluor 339: 1.68; MK inhibit: 0.0; A340 absorber: 1.03; NADH coupling: 4.0%; PMK inhibit: 13.0; DPM-DC inhibit: inactive

What do the screens show for `CCOC(=O)c1ccccc1NC(=O)c1cc2sccc2n1C`?
Autofluor 339: 2.57*; MK inhibit: 5.0; A340 absorber: 1.02; NADH coupling: 4.0%; PMK inhibit: 9.0; DPM-DC inhibit: inactive

How did CCOC(=O)C1CCCN(C(=O)c2cc3c(=O)n4cccc(C)c4nc3n2C)C1 (stereo not given) do in these assays?
Autofluor 339: 3.35*; MK inhibit: 3.0; A340 absorber: 1.02; NADH coupling: 2.0%; PMK inhibit: 12.0

What do the screens show for `Clc1ccc2[nH]c3c(NCCN4CCOCC4)ncnc3c2c1`?
Autofluor 339: 1.42; MK inhibit: 5.0; A340 absorber: 1.07; NADH coupling: 8.0%; PMK inhibit: 12.0; DPM-DC inhibit: inactive

Results for Cc1[nH]nc2c1C(c1ccc(F)cc1)C1=C(CC(C)(C)CC1=O)N2 (stereo not given) ?
Autofluor 339: 3.14*; MK inhibit: 8.0; A340 absorber: 1.06; NADH coupling: 5.0%; PMK inhibit: 12.0

Results for Cc1cc(NS(=O)(=O)c2ccc(NC(=O)C(C)Oc3ccc4c(C)cc(=O)oc4c3)cc2)no1 (stereo not given) ?
Autofluor 339: 2.05*; MK inhibit: 9.0; A340 absorber: 1.12; NADH coupling: 10.0%; PMK inhibit: 6.0; DPM-DC inhibit: inactive

Results for COc1ccc(NC(=O)CN2c3cccc4cccc(c34)S2(=O)=O)cc1 ?
Autofluor 339: 2.33*; MK inhibit: 0.0; A340 absorber: 1.01; NADH coupling: 5.0%; PMK inhibit: 13.0; DPM-DC inhibit: inactive

How did CC1CCCN(c2nc3c(c(=O)[nH]c(=O)n3C)n2CCSc2ncccn2)C1 (stereo not given) do in these assays?
Autofluor 339: 1.02; MK inhibit: 6.0; A340 absorber: 1.06; NADH coupling: 7.0%; PMK inhibit: 11.0; DPM-DC inhibit: inactive

How did c1csc(-c2ccc3ccccc3n2)c1 do in these assays?
Autofluor 339: 2.64*; MK inhibit: 7.0; A340 absorber: 1.14; NADH coupling: 13.0%; PMK inhibit: 13.0; DPM-DC inhibit: inactive

How did COc1ccccc1N=c1oc2cc(O)ccc2cc1C(=O)NCC1CCCO1 (stereo not given) do in these assays?
Autofluor 339: 2.89*; MK inhibit: 0.0; A340 absorber: 1.07; NADH coupling: 11.0%; PMK inhibit: 16.0; DPM-DC inhibit: inactive

What do the screens show for `CCN1CCN(S(=O)(=O)c2ccc(S(=O)(=O)N(CC)Cc3ccccc3)cc2)CC1`?
Autofluor 339: 1.05; MK inhibit: 6.0; A340 absorber: 1; NADH coupling: 3.0%; PMK inhibit: 0.0; DPM-DC inhibit: inactive

What do the screens show for `COc1ccc(-c2cc(C(=O)OCC(=O)N(C)C)c3ccccc3n2)cc1`?
Autofluor 339: 2.54*; MK inhibit: 7.0; A340 absorber: 1.07; NADH coupling: 19.0%; PMK inhibit: 12.0; DPM-DC inhibit: active

How did CC(CC(=O)NCc1ccccc1)C1CCCO1 (stereo not given) do in these assays?
Autofluor 339: 1.03; MK inhibit: 6.0; A340 absorber: 1; NADH coupling: 3.0%; PMK inhibit: 8.0; DPM-DC inhibit: inactive

How did O=C1C(c2ccncc2)N(CCC2=CCCCC2)C(=O)CN1C1CCCCC1 (stereo not given) do in these assays?
Autofluor 339: 0.99; MK inhibit: 0.0; A340 absorber: 1; NADH coupling: 3.0%; PMK inhibit: 8.0; DPM-DC inhibit: inactive

What do the screens show for `CS(=O)(=O)N(CC(=O)NCc1ccc2c(c1)OCO2)Cc1ccccc1`?
Autofluor 339: 1.11; MK inhibit: 6.0; A340 absorber: 1.02; NADH coupling: 6.0%; PMK inhibit: 1.0; DPM-DC inhibit: inactive

Results for Cc1cccc(OCC(O)Cn2c(-n3nc(C)cc3C)nc3c2c(=O)[nH]c(=O)n3C)c1 (stereo not given) ?
Autofluor 339: 2.92*; MK inhibit: 13.0; A340 absorber: 0.98; NADH coupling: 19.0%; PMK inhibit: 11.0; DPM-DC inhibit: active

How did Cc1ccc(S(=O)(=O)Cc2cn3cccnc3n2)cc1 do in these assays?
Autofluor 339: 3.74*; MK inhibit: 1.0; A340 absorber: 1.05; NADH coupling: 5.0%; PMK inhibit: 8.0
